Experiments:
Assay in all cases: PBM binding z-score (relative to random genomic background probes); higher = stronger binding; sequences stand for … in GC…GCGATTGACAGCGTAGAATGAAGG
[1] = tested on: FXR:RXRa (NR concentration 270 nM, RXRa partner concentration 90 nM)
Method in brief: (§1)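 Regression normalization was applied to scanned fluorescence from custom Agilent 4×180K protein-binding microarrays. Before scanning, arrays were incubated 1 h with ligand-free nuclear receptor dimers, and binding was detected with antibodies against each partner (one per run). Binding z-scores use the random background probes as reference.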

[2] = tested on: LXRa:RXRa (NR concentration 270 nM, RXRa partner concentration 90 nM)
Method in brief: as §1

[3] = tested on: LXRa homodimer (NR concentration 270 nM)
Method in brief: as §1

[4] = tested on: LXRb homodimer (NR concentration 270 nM)
Method in brief: as §1

[5] = tested on: PPARg:RXRa (NR concentration 180 nM, RXRa partner concentration 90 nM)
Method in brief: as §1

[6] = tested on: PPARg:RXRa 270nM:90nM, anti-RXR (NR concentration 270 nM, RXRa partner concentration 90 nM)
Method in brief: as §1

[7] = tested on: PPARg:RXRa 30nM:10nM, anti-RXR (NR concentration 30 nM, RXRa partner concentration 10 nM)
Method in brief: as §1

[8] = tested on: PPARg:RXRa 90nM:30nM, anti-RXR (NR concentration 90 nM, RXRa partner concentration 30 nM)
Method in brief: as §1

[9] = tested on: PPARg:RXRa DBDmut IVT, anti-RXR (DBD mutation: RXRa K156A/R161A, NR concentration 270 nM, RXRa partner concentration 90 nM)
Method in brief: as §1

[10] = tested on: PPARa:RXRa (NR concentration 270 nM, RXRa partner concentration 90 nM)
Method in brief: as §1

Row | Sequence | PBM binding z-score [1] | PBM binding z-score [2] | PBM binding z-score [3] | PBM binding z-score [4] | PBM binding z-score [5] | PBM binding z-score [6] | PBM binding z-score [7] | PBM binding z-score [8] | PBM binding z-score [9] | PBM binding z-score [10]
1 | ATCAAAAGGTCGAGGTGAGTATAGAGAAAGGGAA | 4.62 | 4.01 | 0.533 | 1.32 | 3.37 | 3.94 | 1.51 | 2.81 | 0.945 | 
2 | ATATGTAGGTTAAAGGTCATTCAGGTTGGTTCGC | 7.3 | 6.58 | 6.86 | 2.72 |  | 11 | 13.3 | 13.6 | 8.31 | 
3 | AGTCAAAGTTGAGGACGAGGTAACGTAAAGCACG | 0.359 |  | -0.388 | -0.483 | 1.44 | 1.74 | 0.562 | 0.984 | -0.189 | 0.937
4 | ATCGAAAGGTCGTGAGGTAAGTATACAGAAAGGC | 5.54 |  | 0.488 | 0.774 | 4.03 | 4.37 | 1.57 | 3.06 | 0.266 | 5.23
5 | ATATGTAGGTTAGGGGTCATTCAGGTTGGTTCGC | 6.13 | 5.98 | 4.58 | 3.55 | 11.4 | 9.8 | 10.2 | 11 | 7.09 | 
6 | CTATGTAGGTTACGGGGGTCATTCAGTTTGAAAG | 5.4 | 5.54 | 2.93 |  | 9.31 | 7.81 | 5.47 | 7.92 | 7.41 | 6.13
7 | CTATGTGGGTTAAGGGGGTCATTCAGTTTGAAAG | 5.61 | 5.47 | 3.82 |  | 8.76 | 7.71 | 5.51 | 7.71 | 7.57 | 
8 | CCGAATAGGTTACGAGGGGGCATTCAGTGCGAAT | 3.52 | 7.98 | 2.43 |  | 2.08 | 3.71 | 2 | 2.62 | 2.73 | 
9 | AATACAGGGTGACTAGGCCAGAGTAGGTACGAAT | 0.201 |  | 0.00715 | -0.0758 | 2.6 | 2.06 | 0.461 | 1.08 | 2.23 | 1.7
10 | ATATGTAGGTTACCTGGGGTCATTCAGACTAGGC | 4.89 |  | 10.8 | 2.55 | 7.13 | 6.14 | 3.84 | 5.9 | 7.37 | 5.73
11 | ACTCGGAGGACAAAGGTCAGGGCTACGCCAGTGA | 4.61 |  | 1.43 | -0.0403 | 9.17 | 7.08 | 5.85 | 7.6 | 0.813 | 4.98
12 | CGTCCAAGGTCATTGGAGGTCAGTGAAGACAGAT | 7.92 |  | 6.77 | 1.93 | 5.48 | 5.76 | 2.48 | 4.57 | 3.6 | 5.85
13 | CCTACTGGGCCAAAAAGGTCATTGATGCCGATAA | 3.46 |  | 3.19 | -0.142 | 3.35 | 3.98 | 1.41 | 3.38 | 3.88 | 4.51
14 | GCTTACGGGTCCAAGGTTATAGCATGAATAGAAT | 0.369 |  | -0.143 | -0.0563 | 1.97 | 2.86 | 1.43 | 2.47 | 0.18 | 1.78
15 | CAAAATAGGTCACCGGAAGGTCAAAGTCCGCATG | 7.48 |  | 5.46 | 1.73 | 9.14 | 7.64 | 6.2 | 7.69 | 7.95 | 6.51
16 | ACTAGTTGGTCAGCTGAGGTCACACCCAATTCGG | 2.83 |  | 2.07 | 0.443 | 1.54 | 2.06 | 0.239 | 1.19 | 1.35 | 
17 | TCTGCTAGGTCAACGTTGGTCAGCTAATCTGCTA | 3.38 |  | -0.139 | 0.362 | 2.49 | 3.4 | 1.9 | 2.71 | 3.92 | 3.2
18 | CCTCGGAGGACAACAGGAGGTCATAGCTGCCAGA | 2.31 |  | 4.2 | -0.0136 | 0.961 | 1.16 | 0.00805 | 0.459 | 0.281 | 3.13
19 | ATATGTAGTTTATCGGGTCATTCAGTTTGCGCAT | 2.53 |  | 3.41 | 0.952 | 1.86 | 2.34 | 0.761 | 1.64 | 2.99 | 
20 | CCTACTGGGTCACGAAAGGTCATTGATTCAGTGA | 6.45 |  | 6.45 | 0.81 | 9.12 | 7.71 | 5.23 | 6.95 | 7.12 | 6.44
21 | GCTGCTAGGTCAACTGATGGTCATCTAAAGCTCG | 4.19 |  | 0.86 | 0.134 | 2.92 | 3.32 | 0.892 | 2.34 | 5.18 | 3.75
22 | TCTTGTAGATCAATAGAAGTTAAGAAAGTGCGCT | 0.718 |  | -0.154 | 0.0744 | -5.78e-05 | 1.83 | 3.04 | 2.6 | 1.85 | 0.693
23 | ATCGAAAGGTCTAAGGTGAGTATACCCACCCGAA | 0.614 |  | -0.103 | -0.0723 | 1.52 | 2.08 | 0.802 | 1.56 | -0.401 | 
24 | CGAACTAGGTCATTGACAGGACAATGAATAGTAA | 4.51 |  | 0.605 | -0.0587 | 7.97 | 6.6 | 3.9 | 5.84 | 8.11 | 5.06
25 | CTCGAAAGGTCGTGCTCAGATGAGTATACCAAAC | 5.4 |  | 0.0537 | 0.486 | 2.71 | 3.42 | 0.769 | 2.09 | 0.422 | 4.71
26 | ATATGTAGGTTAACTGGGGTCATTCAGACTAGGC | 5.59 |  | 5.57 | 1.43 | 7.58 | 6.61 | 4.49 | 6.42 | 7.59 | 
27 | CCGAGTTGGTCAAGGTCACACACGCTATAGGTAC | 4.37 |  | 1.98 | 0.352 | 3.12 | 3.37 | 0.931 | 2.65 | 1.59 | 

From the supplement of paper PMC6555819
